Reference: the OligoGym collection

The sequences below were run against DCX (assay: pooled miR-30 sensor sort-seq; sequence = guide strand). Details: shRNA.
TAACATAGAATATAAACTGAGA showed a sensor-assay potency score (higher = more potent) of -0.639. TTCTCTTATATGGACTGTCTAT showed a sensor-assay potency score (higher = more potent) of -0.935. With AATGACATTACACACATCTTGC the sensor-assay potency score (higher = more potent) was -0.654. TTACTTGTGACTGTGGAGGAGA showed a sensor-assay potency score (higher = more potent) of -0.0876. Work on TACAACTGTAAGACAACTGGGA yielded a sensor-assay potency score (higher = more potent) of 0.406. TTTATTTCCATAGCAAACTGGA gave a sensor-assay potency score (higher = more potent) of -0.272. With TTCGGTAGAAGCTACAGTGGGC the sensor-assay potency score (higher = more potent) was 0.324. Sequence TTCATTTAAATCAACTCCGATT has a sensor-assay potency score (higher = more potent) of -0.375. Sequence TTTCATTTAAATCAACTCCGAT has a sensor-assay potency score (higher = more potent) of -0.0704. TTTCTGGCTATAACTATTCTAA was tested, and the sensor-assay potency score (higher = more potent) was -0.801. Work on TTGTATACAAGTCATAAGGGAT yielded a sensor-assay potency score (higher = more potent) of -0.914. Work on TTGAATGCTGCGAATCTTCAGC yielded a sensor-assay potency score (higher = more potent) of -0.1. TAAATTAACACCTACAATCTGG was tested, and the sensor-assay potency score (higher = more potent) was -0.105. With TCTAGTAGTACATATACCGCAA the sensor-assay potency score (higher = more potent) was 0.223. TTAACACCTACAATCTGGCTTC was tested, and the sensor-assay potency score (higher = more potent) was 0.157. Sequence TATTCATCTTGTTTTCTCCTGG has a sensor-assay potency score (higher = more potent) of 0.366. TCTATCTTAAAACAGCTGCAGG gave a sensor-assay potency score (higher = more potent) of -0.806. For TACAAGGTGACTTCTGTTGTGC, the sensor-assay potency score (higher = more potent) was 0.124.

What follows are sequences tested against DDAH1 in the same assay as above. Details: shRNA.
TACAGTTTGCTGCTATGTCATC showed a sensor-assay potency score (higher = more potent) of -1.54. TACTATATTGAGCTGAAGTTTT gave a sensor-assay potency score (higher = more potent) of -1.16. Work on TTCATCTTTCATCTCTACTATA yielded a sensor-assay potency score (higher = more potent) of -1.1. With TTGCATGATCTTAAGGGCCTTC the sensor-assay potency score (higher = more potent) was -0.108. Sequence TAAAGTTGCATTTTCATCTTTC has a sensor-assay potency score (higher = more potent) of 0.237. TAAAACATCTCCGCCATCTAAA was tested, and the sensor-assay potency score (higher = more potent) was -0.943. TAAACCTTTGCACTTTCTGGAT was tested, and the sensor-assay potency score (higher = more potent) was -0.647. Sequence TTTCATCTCTACTATATTGAGC has a sensor-assay potency score (higher = more potent) of -0.645. With TTAGATATATACAGTTTGCTGC the sensor-assay potency score (higher = more potent) was -0.536. With TTAATTAAAACTGAGCAGCAGG the sensor-assay potency score (higher = more potent) was -0.0699. With TTTCTGGATACTCTTCCGGGGT the sensor-assay potency score (higher = more potent) was -1.06. ATCTCTACTATATTGAGCTGAA showed a sensor-assay potency score (higher = more potent) of -0.824.

Each sequence was assayed against DDB2 in the same assay as above. Details: shRNA.
Sequence TAAACTCGGATCTCGCTCTTCT has a sensor-assay potency score (higher = more potent) of 0.0905. TCTGAGTCACATCTTCTGCTAG showed a sensor-assay potency score (higher = more potent) of -0.241. TGACACATCATCTTCCCTGAGT showed a sensor-assay potency score (higher = more potent) of 0.0365. Work on TGAGTTTCCATCGAACACGTCG yielded a sensor-assay potency score (higher = more potent) of 0.1. TTCGGCTACTAGCAGACACATC was tested, and the sensor-assay potency score (higher = more potent) was -1.25. In the case of TTGATGGTGTCTGAGCTGGCAA, the sensor-assay potency score (higher = more potent) was -1.17. Sequence TCAAATAACTGCTTGATCCCTC has a sensor-assay potency score (higher = more potent) of 0.323. TACAATCTCGGAGGTCTTCTGG gave a sensor-assay potency score (higher = more potent) of -0.449. With TTTGCCGTCCATGTTCAGCAGG the sensor-assay potency score (higher = more potent) was -0.642. Sequence TTTGAAATTAGGATCTGGGTAT has a sensor-assay potency score (higher = more potent) of -0.00871.
